Consider 24 compounds from PubChem BioAssay (NCI).

Common to all, as to test: NCI-60 one-dose screen, 48 h (100 = growth as untreated, 0 = no growth, -100 = all killed)
For experiment [1], the system named is T-47D breast. Conditions: 10 µM.
Experiment [2] relates to BT-549 breast. The note with it: 10 µM.
The test system of experiment [3] is MDA-MB-435 melanoma. Conditions: 10 µM.
Experiment [4] concerns SW-620 colon. Conditions: 10 µM.
In experiment [5] the test system is MCF7 breast. Conditions: 10 µM unless noted.
Experiment [6] deals with HCT-116 colon. The note with it: 10 µM.
Experiment [7] has as its system HCC-2998 colon. Conditions: 10 µM.
The subject of experiment [8] is KM12 colon. Conditions: 10 µM.

Molecules are shown by their SMILES. Compounds without any hit were thinned out: in the full panel of roughly 83,000, 20% have a hit.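 Note: values are percent growth. 100 is the growth of untreated cells, values between 100 and 0 indicate rising inhibition; between -100 and 0 indicates cell death.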 A number with no mark means an inactive call. Active and inactive are the calls of the source. The calls were made as follows: active = growth percent below 10; inactive = the rest.

As to `O=S(=O)(O)c1cc(O)c2c(N=Cc3ccccc3O)c(S(=O)(=O)O)ccc2c1`, the growth in experiment [1] was 106%; in experiment [2] it was 101%; in experiment [3], 109%; in experiment [4] it was 103%; in experiment [5], 104%; in experiment [6] it was 98.4%. For the same compound, the growth was 102% in experiment [7] and 103% in experiment [8].

Turning to `N#Cc1ccc(NC(=O)Nc2cccc(C#N)c2)cc1`, the growth is 66.9% in experiment [1]; 108% in experiment [2]; 78.8% in experiment [3]; 95.8% in experiment [4]; 82.8% in experiment [5]; 82.5% in experiment [6]. The growth in experiment [7] was 95.1%; in experiment [8], 102%.

Take `COc1ccc(OC)c(/C=C2\CCc3ccccc3C2=O)c1`: the growth in experiment [1] is 56.3%; in experiment [2], 44.3%; in experiment [3], -37.9% (active); in experiment [4], 17.4%; in experiment [5], 12.1%; in experiment [6] it was 19.3%. For the same compound, the growth in experiment [7] is 73.9%; in experiment [8] it was 22.8%.

With `CCOC(=O)CNN`, the growth in experiment [1] is 104%; in experiment [2], 108%; in experiment [3], 108%; in experiment [4] it was 99.2%; in experiment [5], 97.9%; in experiment [6], 107%. For the same compound, the growth in experiment [7] was 106%; in experiment [8], 101%.

As to `c1cc[n+](C2c3ccccc3C([n+]3ccccc3)c3ccccc32)cc1` (configuration not stated), the growth in experiment [1] was 75.5%; in experiment [2], 100%; in experiment [3], 79.3%; in experiment [4], 69.8%; in experiment [5], 68.8%; in experiment [6], 68.2%. Besides, the growth in experiment [7] was 68.2%; in experiment [8], 56.7%.

As to `O=C(O)CCCC(=O)O`, the growth in experiment [1] is 128%; in experiment [2], 118%; in experiment [3] it was 107%; in experiment [4], 93.1%; in experiment [5], 101%; in experiment [6] it was 100%. The values for the growth in experiment [7] and in experiment [8] were 103% and 92.4%, respectively.

As to `CCOC(=O)/C(=C/c1ccc(OC)cc1)N(CC)CC`, the growth is 92.6% in experiment [1]; 108% in experiment [2]; 110% in experiment [3]; 103% in experiment [4]; 103% in experiment [5]; 101% in experiment [6]. The growth in experiment [7] was 111%; in experiment [8], 104%.

As for `CC1(C)N=C(N)N=C(N)N1c1cccc(Br)c1`, the growth is 80.9% in experiment [1]; 46.7% in experiment [2]; 26.3% in experiment [3]; 36.6% in experiment [4]; 23.6% in experiment [5]; 22.9% in experiment [6]. The growth in experiment [7] is 23.4%; in experiment [8], 40.6%.

On to `CCNCCCCNCCCCNCCCCNCCCCNCC`, for which the growth in experiment [1] is 72.2%; in experiment [2], 123%; in experiment [3] it was 50.2%; in experiment [4], 68.3%; in experiment [5], 101%; in experiment [6], 92.6%. For the same compound, the growth in experiment [7] is 101%; in experiment [8] it was 62.1%.

`CCCCNC1(C#N)CCN(Cc2ccccc2)CC1`: the growth in experiment [1] was 17.8%; in experiment [2], 107%; in experiment [3] it was 97.5%; in experiment [4], 102%; in experiment [5] it was 102%; in experiment [6], 98%. The growth in experiment [7] was 86.9%; in experiment [8], 144%.

Consider `CCCCCCCO`, for which the growth is 104% in experiment [1]; 103% in experiment [2]; 114% in experiment [3]; 95% in experiment [4]; 88.8% in experiment [5]; 102% in experiment [6]. Further, the growth is 107% in experiment [7] and 112% in experiment [8].

As to `C=CCCCCCCCCCOC(C)=O`, the growth in experiment [1] was 97.9%; in experiment [2], 132%; in experiment [3], 110%; in experiment [4] it was 105%; in experiment [5] it was 96.2%; in experiment [6], 110%. Besides, the values for the growth in experiment [7] and in experiment [8] were 98.4% and 103%, respectively.

Turning to `O=C1OC(c2ccc(F)cc2)CC1CN1CCOCC1` (configuration not stated), the growth in experiment [1] was 93.6%; in experiment [2] it was 95.5%; in experiment [3] it was 109%; in experiment [4] it was 102%; in experiment [5], 97.6%; in experiment [6], 92.5%. For the same compound, the growth is 98.8% in experiment [7] and 102% in experiment [8].

With `CCOC(=O)/C(C#N)=C/c1cccc(C)c1`, the growth in experiment [1] is 86.5%; in experiment [2], 64.1%; in experiment [3] it was 107%; in experiment [4] it was 103%; in experiment [5], 91.3%; in experiment [6], 95.9%. Moreover, the figures for the growth in experiment [7] and in experiment [8] were 102% and 103%, respectively.

On to `Nc1nc(N)c2cc(S(=O)(=O)c3cccc(C(F)(F)F)c3)ccc2n1`, for which the growth was 74.1% in experiment [1]; 76.8% in experiment [2]; 31.7% in experiment [3]; 25.4% in experiment [4]; 43.1% in experiment [5]; 15.6% in experiment [6]. Besides, the growth in experiment [7] was 37.4%; in experiment [8], 53.1%.

As to `CCOC(=O)CCCS(C)(=O)=O`, the growth was 102% in experiment [1]; 100% in experiment [2]; 119% in experiment [3]; 105% in experiment [4]; 92.6% in experiment [5]; 110% in experiment [6]. The growth in experiment [7] is 91%; in experiment [8], 108%.

Turning to `C/C(=N\O)C1(O)CCCCC1`, the growth in experiment [1] was 72.7%; in experiment [2], 102%; in experiment [3] it was 108%; in experiment [4], 101%; in experiment [5] it was 50.7%; in experiment [6], 101%. Besides, the growth is 109% in experiment [7] and 94.6% in experiment [8].

`C#C[C@H]1CCCCCC1O` (some centres not stated): the growth was 95.4% in experiment [1]; 113% in experiment [2]; 109% in experiment [3]; 104% in experiment [4]; 107% in experiment [5]; 106% in experiment [6]. For the same compound, the growth in experiment [7] was 102%; in experiment [8], 107%.

For the compound `CCN=c1cc2sc3cc(NCC)c(C)cc3nc-2cc1C`, the growth was -1.96% (active) in experiment [1]; 36.4% in experiment [2]; -35.1% (active) in experiment [3]; 0.622% (active) in experiment [4]; -11.5% (active) in experiment [5]; 7.17% (active) in experiment [6]. The growth is 30.7% in experiment [7] and -1.68% (active) in experiment [8].

Turning to `CCOC(=O)c1[nH]c(C)c(C(C)=O)c1C`, the growth in experiment [1] was 86.9%; in experiment [2], 107%; in experiment [3] it was 94.7%; in experiment [4], 99.4%; in experiment [5] it was 87.1%; in experiment [6], 90.4%. In addition, the figures for the growth in experiment [7] and in experiment [8] were 88.6% and 98.3%, respectively.

As to `COc1ccc2c(NCCCCCCCCNc3c4ccccc4nc4cc(OC)ccc34)c3ccccc3nc2c1`, the growth in experiment [1] was -74.6% (active); in experiment [2], -95.9% (active); in experiment [3], -100% (active); in experiment [4] it was -100% (active); in experiment [5], -100% (active); in experiment [6], -100% (active). Further, the growth in experiment [7] and in experiment [8] was -100% (active) throughout.

As for `COC(=O)Nc1nc2ccc(C(=O)c3cccs3)cc2[nH]1`, the growth is 91.1% in experiment [1]; 26.3% in experiment [2]; -47.6% (active) in experiment [3]; 24.8% in experiment [4]; 14.6% in experiment [5]; 11.7% in experiment [6]. The values for the growth in experiment [7] and in experiment [8] were 12.1% and 7.54% (active), respectively.

With `O=S(=O)(O)c1ccc(Cl)c(Cl)c1`, the growth in experiment [1] is 105%; in experiment [2], 97.7%; in experiment [3], 100%; in experiment [4] it was 111%; in experiment [5] it was 99.9%; in experiment [6], 105%. Besides, the growth in experiment [7] was 104%; in experiment [8], 111%.

`Oc1ccc(N=Nc2ccc(Br)cc2)c(O)c1`: the growth in experiment [1] is 28%; in experiment [2], 46.1%; in experiment [3] it was -49% (active); in experiment [4], 18.8%; in experiment [5], 15.6%; in experiment [6] it was 18.1%. The growth is 33.6% in experiment [7] and 8.35% (active) in experiment [8].
